HT1080NT lethal = kills 2HG-producing HT-1080-NT fibrosarcoma cells | HT-1080-NT fibrosarcoma viability, CellTiter-Glo ATP luminescence, 48 h | Potency, µM (series often up to 46.1 µM), inactives show at the top dose activity, negative = less viability, actives largely listed as cytotoxic | 1.6% of 360,000 active | AID 686970;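 note: NT is the 2HG producing partner of a matched IDH1 knockdown line; potency is the fitted concentration of half-maximal effect; 0% = DMSO-treated cells and -100% = media-only wells without cells; nearly all actives have a fitted effect of over 55% in size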
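HT-1080-NT; 750 cells/well; 5% FBS RPMI; 48 h compound, 37 degrees C; CellTiter-Glo luminescence; curve fitting and curve-class assignment.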
DT40 TDP1 no CPT = qHTS for Inhibitors of human tyrosyl-DNA phosphodiesterase 1 (TDP1): qHTS in cells in absence of CPT. Potency, µM (top dose mostly 46.2 µM), inactives show top-dose activity change, negative = growth inhibition, usual class: inhibitors. AID 686978, 2013. DT40 Tdp1-/- hTDP1 cells, no CPT, ATP luminescence, 48 h. 15% of 420,000 active; note: potency is the fitted concentration of half-maximal effect; nearly all actives have a fitted effect of over 55% in size
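Readout: luminescence from CellTiter-Glo after 30 min in the dark at RT. Cells: DT40 Tdp1-/- with stable hTDP1, 400/well. Exposure: compounds alone, ≥48 hr, 37 °C.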
HT1080 IDH1KD tx = kills HT-1080 cells with IDH1 knockdown. HT-1080 IDH1 knockdown viability, ATP luminescence, 48 h. Potency, µM (top dose mostly 46.1 µM), for the others: at the highest dose activity, negative = toxicity, most hits filed as cytotoxic. 2% of 360,000 active. AID 686971;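 note: potency is the fitted concentration of half-maximal effect; 0% = DMSO wells and -100% = cell-free medium wells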
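After a 2 h attachment period, IDH1KD HT-1080 cells took pin-transferred compound for 48 h at 37 °C; ATP-based luminescence after 10 min room-temperature reagent incubation reported viability.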
TDP1 cell CPT = growth inhibition of DT40 Tdp1-/-;hTDP1 cells with camptothecin (screen for TDP1 inhibitors) | chicken DT40 Tdp1-/-;hTDP1 cells + 20 nM CPT, ATP luminescence, 48 h | Potency, µM (doses to about 46.2 µM), without a hit: at the top dose activity change, negative = growth inhibition, actives largely listed as inhibitors | 12% of 420,000 active | AID 686979; note: potency is the fitted concentration of half-maximal effect; nearly all actives have a fitted effect of over 55% in size
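Cell growth measured by CellTiter-Glo luminescence after a minimum 48 h, 37 C compound exposure with 20 nM CPT in Tdp1-knockout DT40 cells stably expressing hTDP1, seeded 400/well; qHTS titration format.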
IL1B secr inh = inhibitors of inflammasome signaling (IL-1 beta secretion); THP-1 LPS/ATP IL-1B secretion, AlphaLISA, 16 h; stronger effect = lower value; activity change, % at 57.5 µM; 4.7% of 360,000 active; in the data active = activity change below about -50%; inconclusive = mostly about -30% to -49%
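Secreted IL-1B measured by AlphaLISA bead assay after 16 h compound exposure of THP-1 cells; compounds (final up to 57.5 uM) added 1 h before LPS (250 ng/mL) and ATP (1.25 mM) stimulation; lower signal means less secretion.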
The depositor's hits bear a star; ? = inconclusive; nt = no result given. Compounds with a hit are over-represented: about 19% of the library has one in this group of screens. Unless noted, calls come from the whole dose curve; as a rule, active = well fitted curve in the direction sought with a large enough effect; inconclusive = small, poorly fitted or top-dose-only effect, or another doubt; inactive = no such curve, though single readings can be large; an effect the other way counts as inactive or inconclusive. Unless noted, % is set by controls: 0 for no effect and ±100 for the full control effect.

SMILES	HT1080NT lethal	DT40 TDP1 no CPT	HT1080 IDH1KD tx	TDP1 cell CPT	IL1B secr inh
Cc1cccc(C(=O)N2CCc3cc(CNS(=O)(=O)c4cccs4)ccc32)c1	nt	20.6µM*	nt	23.1µM*	nt
COc1cc2cc3c4c(cc(OC)c(OC)c4c2cc1OC)CCN3C	nt	11.9µM*	nt	10.6µM*	nt
O=Cc1cn(-c2ccccc2)nc1-c1ccncc1	-22.5%	23.1µM*	-15.8%	?	4.6
CC(C)(C)CNC(=O)[C@]1(C)CCC[C@@]2(C)C3CC[C@@]4(C)C[C@]3(CCC21)CC4=O (stereo partly drawn)	-0.2%	23.1µM*	-12.8%	?	41.2
COc1cc(C(CC(=O)NCc2ccc(F)cc2)N2Cc3ccccc3C2=O)cc(OC)c1OC (stereo not drawn)	nt	16.4µM*	nt	?	nt
COc1cccc([C@H]2Nc3ccc(S(=O)(=O)Nc4cc(C)ccc4C)cc3[C@H]3C=CC[C@H]32)c1	nt	5.17µM*	nt	3.66µM*	nt
CCOC(=O)C1(C(=O)OCC)NC(=O)CC1C(C)C (stereo not drawn)	-1.4%	5.6%	3.2%	9.2%	0.1
FC(F)Sc1ccc(NC(=S)NC(c2ccccc2)c2ccccc2)cc1	?	10.3µM*	?	4.61µM*	-68.2*
CS(=O)(=O)c1ccccc1C(=O)Nc1cc(Cl)ccc1-n1cncn1	-1.5%	0.1%	3.4%	-4.5%	-0.5
O=C(c1cnccn1)N1CCC2(CC1)CCN(C(c1ccccc1)c1ccccc1)CC2	nt	?	nt	-3.6%	nt
Cc1ccc(C)c(CN2C(=O)c3ccccc3S(=O)c3ccc(C(=O)N4CCCCC4)cc32)c1 (stereo not drawn)	nt	16.4µM*	nt	16.4µM*	nt
COc1ccc(NS(=O)(=O)c2cccc(C(=O)NNC(=O)CNC(=O)c3ccco3)c2)cc1	13.6%	17.5%	16.0%	13.5%	-8.6
Cc1ccccc1NC(=O)CSc1nc2ccc(NC(=O)COc3ccccc3F)cc2s1	nt	10.3µM*	nt	13µM*	nt
O=C(CNC(=O)c1ccccc1)NCC(=O)OCC(=O)c1cccc2ccccc12	nt	-6.0%	nt	2.6%	nt
CN(C)c1ccc(CNC(=O)CN2C(=O)C3CCCCN3c3ccc(C(=O)N4CCCC4)cc32)cc1 (stereo not drawn)	nt	?	nt	23.1µM*	nt
CC(=O)N1c2ccc(S(=O)(=O)NCCC(=O)Nc3ccc(Br)c(C)c3)cc2CC1C (stereo not drawn)	nt	5.17µM*	nt	8.2µM*	nt
COC(=O)c1cc(S(=O)(=O)NCc2cccc(OC)c2)cn1C	-0.2%	-2.4%	5.2%	-28.9%	8.1
CCCCNC(=O)c1onc(CSc2ccc(Cl)cc2)c1C(=O)NCCCC	-10.5%	?	-0.8%	?	?
COc1cccc2cc(-c3ccccc3)c(=O)oc12	-20.6%	-25.1%	-17.6%	18.6%	-5.4
Cc1cccc(N2CCN(C(=O)c3[nH]c(C(F)(F)F)nc3-c3ccccc3)CC2)c1C	?	1.3µM*	0.581µM*	1.3µM*	128.1
COc1cccc(NC(=O)CN(c2cccc(C(F)(F)F)c2)S(C)(=O)=O)c1	-21.1%	-21.3%	-22.9%	-14.0%	?
COc1ccc(OC)c(CCNC(=O)c2ccccc2NC(=O)C2=C(C)OCCS2)c1	-0.3%	?	-15.4%	?	0.0
COC(=O)c1ccc(-n2nnc(-c3nsc(NC(=O)c4ccc(Cl)cc4)n3)c2C)cc1	nt	-4.0%	nt	-17.7%	nt
Cc1ccc(-n2c(C)cc(C(=O)CSc3nnnn3C)c2C)cc1	-8.1%	20.6µM*	-1.5%	18.4µM*	?
NC(=S)NNc1cccc2cccnc12	?	11.6µM*	?	6.51µM*	44.3
COc1cc(OC)c2c(-c3ccccc3)cc(=O)oc2c1	2.3%	-14.5%	0.8%	-12.2%	20.7
CC1CCCC(C)N1C(=O)CSc1nc2c(c(=O)n(C)c(=O)n2C)n1C (stereo not drawn)	15.6%	-17.0%	11.7%	2.4%	8.0

Assay outcomes as filed in PubChem BioAssay.
